# Most compounds without a hit are left out; they make up all but 9.9% or so of the library.
# IL-1B inflam inh = qHTS for Inhibitors of Inflammasome Signaling: IL-1-beta AlphaLISA Primary Screen | THP-1 LPS/ATP IL-1B secretion, AlphaLISA, 16 h; active compounds read low | activity change, % at 57.5 µM | 360,000 compounds, 4.7% hits | AID 743279, 2014; in the data active = activity change below about -50%; inconclusive = mostly about -30% to -49%; note: % is set by controls: 0 for no effect and ±100 for the full control effect
#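 Secreted IL-1B measured by AlphaLISA bead assay after 16 h compound exposure of THP-1 cells; compounds (final up to 57.5 uM) added 1 h before LPS (250 ng/mL) and ATP (1.25 mM) stimulation; lower signal means less secretion.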
# MCF10A rereplic = A quantitative high throughput screen for small molecules that induce DNA re-replication in MCF 10a normal breast cells; MCF 10A DNA re-replication, Hoechst nuclear intensity, 48 h; Potency, µM (top dose mostly 46.1 µM), for the others: top-dose activity, positive = re-replication, hits mostly activators; 350,000 compounds, 2.9% hits; AID 624296, 2012; note: potency is the fitted concentration of half-maximal effect; % of control where 0% means no effect; nearly all actives have a fitted effect of over 50% in size
# KB-V1 cytotox = qHTS assay for MDR1-selective chemotherapeutics: Primary screen using the drug-selected MDR subline cells KB-V1; KB-V1 MDR cells viability, CellTiter-Glo, 72 h; Potency, µM (top dose mostly 46.1 µM), hits mostly cytotoxic; 400,000 compounds, 3.4% hits; AID 1347076, 2019; note: potency is the fitted concentration of half-maximal effect; % is set by controls: 0 for no effect and ±100 for the full control effect; nearly all actives have a fitted effect of over 60% in size
#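 Drug-selected KB-V1 cells, grown in DMEM lacking phenol red with 10% FBS, receive compound titrations; after three days at 37 degrees C, surviving cell ATP is quantified by CellTiter-Glo luminescence and responses normalized and curve-fitted.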
# SW480 rereplic = A quantitative high throughput screen for small molecules that induce DNA re-replication in SW480 colon adenocarcinoma cells | Potency, µM (doses to about 46.1 µM), inactives show at the top dose re-replication activation, actives largely listed as activators | 340,000 compounds, 1.8% hits | AID 624297, 2012 | SW480 DNA re-replication, Hoechst DNA content imaging, 48 h; note: potency is the fitted concentration of half-maximal effect; % of control where 0% means no effect; nearly all actives have a fitted effect of over 55% in size
#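 Per well, 250 cells were exposed to pinned compound for 48 hr. Nuclear DNA was visualised with Hoechst (40 min, 37 C) and total object intensity recorded by fluorescence scanning.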
# KB-3-1 cytotox = qHTS assay for MDR1-selective chemotherapeutics: Primary screen using the parental adenocarcinoma cell KB-3-1 | 400,000 compounds, 1.4% hits | KB-3-1 viability, CellTiter-Glo ATP luminescence, 72 h | Potency, µM (highest dose often 46.1 µM), most hits filed as cytotoxic; note: potency is the fitted concentration of half-maximal effect; % is set by controls: 0 for no effect and ±100 for the full control effect; nearly all actives have a fitted effect of over 60% in size
#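 Viability of parental KB-3-1 cells, measured by CellTiter-Glo luminescence, followed a 72 h incubation at 37 °C with pinned compounds in phenol-red-free DMEM containing 10% FBS.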
# * = called active by the depositor; i = inactive; ? = inconclusive; · = no result shown; [ ] = dose if it differs, or a comment. Unless noted, calls come from the whole dose curve; as a rule, active = well fitted curve in the direction sought with a large enough effect; inconclusive = small, poorly fitted or top-dose-only effect, or another doubt; inactive = no such curve, though single readings can be large; an effect the other way counts as inactive or inconclusive.
SMILES,IL-1B inflam inh,MCF10A rereplic,KB-V1 cytotox,SW480 rereplic,KB-3-1 cytotox
Cc1ccc(C)n1-c1ccc(-c2ccnc(N)n2)cc1,-83*,?,?,?,i
O=C(Nc1cc(S(=O)(=O)N2CCOCC2)ccc1N1CCOCC1)c1cc2c(s1)CCC2,-57*,-1%,i,-3%,i
COc1cccc(NC(=O)[C@@H]2CCC(=O)N2C2OC(=O)c3ccccc32)c1 (some centres undefined),17,-12%,i,3%,i
Cc1cc(Br)c(NC(=O)COn2nnc3ccc(S(C)(=O)=O)cc32)c(Br)c1,-65*,0%,i,6%,i
CCCCOCCCNC(=O)C[C@@H]1C[C@@]2(C(=O)OC)CCCCC=C2N(Cc2ccc(Cl)cc2Cl)C1=O,-59*,·,?,·,i
COc1ccc(Nc2nc(NC(C)(C)C)nc(N3CCOCC3)n2)c(OC)c1,-16,15%,i,?,?
Cc1ccc(NC(=O)c2sc(Cl)nc2C)c(C)c1,-65*,-2%,i,-2%,i
[O-][n+]1onc2c1CCc1c-2nn(-c2ccccc2Cl)[n+]1[O-],-74*,8%,?,2%,?
O=C(CSc1nc(C2CCCCC2)nc2ccccc12)NCc1ccco1,-82*,26%,?,0%,?
COc1ccc2nccc(/C=C/c3ccnc4ccc(OC)cc34)c2c1,?,15µM*,i,23µM*,i
CCOC(=O)c1c(CN2CCN(C)CC2)n(C)c2cc(Br)c(OC)cc12,-19,?,?,?,?
CC(=O)Nc1ccc(N(C(=O)c2ccco2)C(C(=O)NC2CCCC2)c2cccs2)cc1 (centres undefined),-10,0%,i,-4%,i
CC1(C)CC(=O)c2cc(OCC(=O)N3CCCCCC3)ccc2O1,16,9%,18µM*,-12%,i
CCOc1ccc(C(=O)Nc2cccc(-c3ccc(N4CCOCC4)nn3)c2)cc1OCC,-6,25%,?,1%,i
Cc1ccccc1C(=O)Nc1nnc(S(=O)(=O)N2CCCc3ccccc32)s1,·,·,i,·,i
COc1cc(OC)cc(C(=O)N[C@H](C(=O)OCC(=O)N2CCN(S(=O)(=O)c3ccc(C)cc3)CC2)C(C)C)c1,0,1%,i,-15%,i
CCC(C)NCCOCCSc1ccc(Cl)cc1 (centres undefined),-52*,12%,i,1%,i
CC(=O)NC(CC(C)C)C(=O)NC(Cc1ccccc1)C(=O)CCl (centres undefined),-98*,8.2µM*,i,17%,i
Cc1[nH]c2ccc(C(=O)NC3CCC(C)CC3)cc2c1C (centres undefined),-14,-5%,i,9%,i
CCCCC12CN3CC(C)(CN(C1)C3c1c(C)[nH]c(=O)[nH]c1=O)C2=O (centres undefined),·,·,i,·,i
COc1ccc(CNC(=O)C(C)N2CCN(S(=O)(=O)c3ccccc3F)CC2)cc1 (centres undefined),10,-2%,23µM*,-3%,i
COc1cccc(C(=O)/C=C/Nc2ccc(S(=O)(=O)Nc3cccc(C(C)=O)c3)cc2)c1,-28,10µM*,?,21µM*,i
CCn1cc(S(=O)(=O)Nc2cc(F)ccc2C)cn1,25,0%,i,2%,i
COc1ccc(CCNC(=O)CCN2C(=O)C(C)Oc3ccc(C)cc32)cc1OC (centres undefined),0,0%,8.2µM*,0%,i
Cc1cc(C)cc(NC(=S)NCc2ccc3[nH]c4c(c3c2)CCCC4)c1,?,?,i,?,?
SMILES,IL-1B inflam inh,MCF10A rereplic,KB-V1 cytotox,SW480 rereplic,KB-3-1 cytotox
C=CCNC(=O)/C(C#N)=C/c1ccc(C(=O)O)cc1,8,?,i,2%,i
COc1ccc(Cn2c(C3CC3)nc3ccc(NC(=O)C4CC4)cc3c2=O)cc1,-65*,9%,23µM*,14%,?
COCc1cc(/C=N\NC(=O)Cc2ccc(Cl)cc2)ccc1OC,9,4%,i,0%,i
Cc1nn(Cc2ccc(Cl)c(Cl)c2)c(C)c1NC(=O)c1cc(-c2ccco2)on1,-4,?,5.2µM*,?,?
COc1cc2c(=O)c(C(=O)c3ccc(C)c(C)c3)cn(Cc3ccc(F)cc3)c2cc1OC,·,·,i,·,i
Cc1ncoc1C(=O)NC1CCCc2c1cnn2-c1cc(F)cc(F)c1 (centres undefined),27,·,?,·,i
COc1ccc(-n2c(C)nc3cc(C(=O)NC4CCCC4)ccc32)cc1,·,·,i,·,i
Cc1ccc(-n2nc3c([n+]2[O-])CCc2c-3no[n+]2[O-])cc1,-78*,2%,?,?,?
Cc1cc(-c2ccc(C(C)C)c(S(=O)(=O)N3CCN(c4ccccc4)CC3)c2)on1,31,?,12µM*,6.5µM*,5.8µM*
CCN(C(=O)COC(=O)c1cccc2ccccc12)c1c(N)n(Cc2ccccc2)c(=O)[nH]c1=O,?,16%,i,-18%,i
S=c1[nH]nc(-c2cc(-c3ccccc3)n[nH]2)n1/N=C/c1ccccc1,0,?,i,?,i
COc1ccc(C2OCC(C)(C)CO2)cc1OC,8,0%,?,5%,i
NS(=O)(=O)c1ccc(N/N=C/c2cn(-c3ccccc3)nc2-c2cccs2)cc1,-61*,13µM*,?,?,?
CCN(CC)C(=O)c1ccc2c3c(cccc13)C(=O)N(CCc1ccc(OC)c(OC)c1)C2=O,-73*,?,7.3µM*,110%,?
CCOC(=O)N1CCC(NC(=O)c2ccc3c(c2)N=C(C)c2c(C)ccc(C)c2S3)CC1,14,23%,5.2µM*,7.3µM*,2.1µM*
O=C(N/N=C/c1sc2ccccc2c1O)c1ccccc1,51,?,?,2.6µM*,i
CC1CC(C)CN(C(=O)c2ccc3c(=O)n(Cc4ccc5c(c4)OCO5)c(=S)[nH]c3c2)C1 (centres undefined),-21,10%,15µM*,22%,i
COc1cc(-c2nnc3sc(-c4cccs4)nn23)cc(OC)c1OC,5,?,?,?,i
Cc1ccsc1CCN1C(=O)N(c2ccc(F)cc2)C(=O)C1CC(=O)Nc1ccccc1 (centres undefined),·,·,i,·,i
O=C(NCc1ccco1)C(c1ccco1)N(Cc1cccs1)C(=O)Cn1nnc2ccccc21 (centres undefined),-6,22%,i,1%,i
O=C(COC(=O)C1CC1)NCCc1ccc(Cl)cc1,-20,1%,i,3.7µM*,i
Cc1cc(C)c(C(=O)N2CCC(N3CCC(C(=O)NC(C)C)CC3)CC2)o1,2,7%,i,20%,i
O=C(c1cnc2ccc3ccccc3c2c1)c1cc(F)ccc1O,28,?,3.7µM*,3.7µM*,?
Cc1cc(S(=O)(=O)NC(C)c2nnc3ccccn23)ccc1Br (centres undefined),11,2%,?,-2%,i
CNC[C@@H]1Oc2cc(Br)ccc2S(=O)(=O)N([C@@H](C)CO)C[C@@H]1C,13,·,i,·,i
